The record followed here is PubChem BioAssay AID1851 (National Center for Advancing Translational Sciences (NCATS), 2009).

Values joined by “and” are separate entries in the source; they are usually repeats but may differ in a detail not shown here. Equal values may be shown once. Hit rate of the full screen: of about 16,000 compounds, about 5,700 (36%) were called active. About 24% were inconclusive and are not listed. The list shows a part of the results. Unmarked numbers belong to inactive results. Calls come from the whole dose curve; as a rule, active = well fitted curve in the direction sought with a large enough effect; inconclusive = small, poorly fitted or top-dose-only effect, or effect the other way; inactive = no such curve, though single readings can be large or run the other way.
% is set by controls: 0 for no effect and ±100 for the full control effect.

For this assay, the target named is Cytochrome P450 1A2 (Homo sapiens) (UniProt P05177). Description: Cytochrome panel assay with activity outcomes. The settings on record: recombinant CYP, pro-luciferin dealkylation, luminescence, p450-cyp1a2; series mostly up to 57.1 µM; activity, negative = inhibition: at the top concentration.
Cytochrome P450 1A2 (Homo sapiens), sequence (P05177 whole entry, looked up): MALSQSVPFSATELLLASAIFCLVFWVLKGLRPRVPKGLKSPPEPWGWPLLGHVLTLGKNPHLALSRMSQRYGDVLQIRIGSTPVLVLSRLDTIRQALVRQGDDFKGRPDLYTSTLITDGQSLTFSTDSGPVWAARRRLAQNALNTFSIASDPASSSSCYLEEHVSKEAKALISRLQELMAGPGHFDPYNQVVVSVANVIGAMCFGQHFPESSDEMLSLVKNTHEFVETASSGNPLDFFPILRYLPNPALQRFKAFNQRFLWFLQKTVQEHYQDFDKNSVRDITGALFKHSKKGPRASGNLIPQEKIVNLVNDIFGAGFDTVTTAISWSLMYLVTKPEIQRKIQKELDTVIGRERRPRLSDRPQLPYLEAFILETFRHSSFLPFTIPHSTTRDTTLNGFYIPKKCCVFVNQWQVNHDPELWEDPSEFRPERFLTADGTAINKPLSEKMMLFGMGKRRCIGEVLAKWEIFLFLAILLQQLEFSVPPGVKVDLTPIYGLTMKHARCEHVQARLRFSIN
`Clc1ccc(CSCCc2ccncc2)cc1Cl`: the half-maximal activity concentration (AC50) is 0.316 µM (active).

Regarding `O=C(N1CCOCC1)N1CCN(c2ccccc2)CC1`, the “activity, negative = inhibition” value was -12.8%.

In the case of `COc1ccc(C(=O)n2c(SC)nc3cc4c(cc32)OCCO4)cc1`, the concentration at half-maximal activity (AC50) was 3.16 µM (active).

As to `CC(C)OCCCN1C(=O)c2ccccc2C1C(=O)NC1CCCCC1` (stereo unspecified), the “activity, negative = inhibition” value is -5.24%.

As to `COc1ccccc1CCn1c(=O)c(-c2ccc(F)cc2)nc2cncnc21`, the concentration at half-maximal activity (AC50) is 1 µM (active).

With `COc1ccccc1CNc1ccnc(-c2cccc(C#N)c2)n1`, the half-maximal activity concentration (AC50) is 0.794 µM (active).

As to `COc1ccc(C(=S)Nc2ccccc2)cc1`, the AC50 was 0.631 µM (active).

As for `O=C(C(Cc1ccccc1)N1C(=O)C2C3CCC(C3)C2C1=O)N1CCCCC1` (stereo unspecified), the “activity, negative = inhibition” value is 10.3%.

`Oc1c(Cl)cc(C(c2cc(Cl)c(O)c(Cl)c2)C(c2cc(Cl)c(O)c(Cl)c2)c2cc(Cl)c(O)c(Cl)c2)cc1Cl`: the concentration at half-maximal activity (AC50) is 0.794 µM (active).

In the case of `CN(C)C(=O)c1ccc(-c2ccc3ncnc(N(C)C)c3c2)cc1`, the AC50 is 20 µM (active).

In the case of `O=C(Nc1cc(-c2nc3ccccc3s2)ccc1Cl)c1ccc2c(c1)OCO2`, the half-maximal activity concentration (AC50) was 1.41 µM (active).

For the compound `Clc1ccc(CCNc2nc3ccccc3s2)cc1`, the half-maximal activity concentration (AC50) was 11.2 µM (active).

Take `Cc1cc(C)nc(Nc2ncc(O)n2-c2ccccc2)n1`: the concentration at half-maximal activity (AC50) is 2.82 µM (active).

Regarding `COc1ccc(O[C@H]2C=C[C@@H](c3ccccc3)O[C@H]2COC(=O)CC/C(C)=N\O[C@@H](C)CN2CCCCc3nc(C)c(C)cc32)cc1`, the activity, negative = inhibition is -2.12% [at 11.4 µM].

With `Cn1c(=O)c2[nH]c(CCCCc3nc4ccccc4[nH]3)nc2n(C)c1=O`, the activity, negative = inhibition was -15.8% [at 11.4 µM].

For the compound `CN1CCN(c2ccc([N+](=O)[O-])cc2NC(=O)c2ccccc2Cl)CC1`, the “activity, negative = inhibition” value was -10.4%.

In the case of `N#Cc1cccc(-c2nc(NCc3ccccc3)c3ccccc3n2)c1`, the half-maximal activity concentration (AC50) is 0.398 µM (active).

Take `CO/N=C\c1ccc(C(=O)N2[C@H](c3ccc(C)cc3)[C@@H](C)CC[C@H]2C(=O)OC)cc1`: the activity, negative = inhibition was -13.4% [at 11.4 µM].

Turning to `CC(C)C[C@H](NC(=O)[C@@H](O)[C@H](N)Cc1ccccc1)C(=O)O`, the “activity, negative = inhibition” value is -28%.

Turning to `O=C(/C=C\c1ccc2c(c1)OCO2)c1ccc(F)cc1`, the activity, negative = inhibition was -4.56% [at 11.4 µM].

On to `COc1ccc(C(=O)N2CCC3(CC2)CN(Cc2ccc(C#N)cc2)C3)cc1`, for which the “activity, negative = inhibition” value is -8.04%.

For `c1cncc(CNc2ncnc3ccc(-c4ccoc4)cc23)c1`, the half-maximal activity concentration (AC50) was 0.316 µM (active).

Turning to `Cc1nn(-c2ccc(F)cc2)c(Cl)c1/C=C(\CCC(=O)O)c1nc2ccccc2s1`, the “activity, negative = inhibition” value is -0.314%.

For the compound `COc1cccc([C@H]2Oc3ccc(OC)cc3/C(=N\OC[C@@H](O)[C@@H]3O[C@@H]4OC(C)(C)O[C@@H]4[C@H]3O)[C@@H]2O)c1`, the “activity, negative = inhibition” value is -8.99% [at 11.4 µM].

On to `Cc1ccc(S(=O)(=O)N2CCN(C(=O)c3ccccc3)C2C(C)C)cc1` (stereo unspecified), for which the “activity, negative = inhibition” value is -9.28%.

Take `Cc1ccc(COn2c(-c3ccc(Cl)cc3)nc3ccc([N+](=O)[O-])cc32)cc1`: the AC50 is 0.398 µM (active).

As to `Cc1[nH]c2ccccc2c1C(c1ccccn1)N1CCC(C)CC1` (stereo unspecified), the “activity, negative = inhibition” value is -17.7%.

As to `c1cc(CNCCN2CCNCC2)ccn1`, the “activity, negative = inhibition” value was -16% [at 11.4 µM].

With `CCOc1ccc(-c2nnc3n2N=C(c2ccc(OC)cc2)CS3)cc1`, the half-maximal activity concentration (AC50) is 3.55 µM (active).

`COc1ccc([C@@H]2CNC(=O)C2)cc1OC1CCCC1`: the AC50 was 3.16 µM (active) and 3.98 µM (active).

On to `COc1cccc([C@@H]2Oc3ccc(OC)cc3/C(=N/OC[C@@H](C)[C@H](OCc3ccccc3)C(C)C)[C@@H]2O)c1`, for which the activity, negative = inhibition is -6.71% [at 11.4 µM].

Take `Cc1ccc(S(=O)(=O)N[C@@H](CCc2ccccc2)CC(=O)C(C)(C)C)cc1`: the activity, negative = inhibition was 2.3% [at 11.4 µM].

For the compound `Cc1noc(C)c1-c1cc(N2CCN(C)CC2)ncn1`, the AC50 was 10 µM (active).

As for `CC1=C(C(=O)OCc2ccccc2)C(c2ccccc2)NC(=O)N1CCCCCC(=O)O` (stereo unspecified), the concentration at half-maximal activity (AC50) was 20 µM (active).

Consider `O=c1cc(CO)oc(CN2CCCC2)c1O`, for which the “activity, negative = inhibition” value is -5.92%.

Turning to `CC1(C)CC2(CC(c3cccs3)c3cc(Cl)c(O)cc3O2)NC(=S)N1` (stereo unspecified), the “activity, negative = inhibition” value was -22.7%.

As to `Cn1c(=O)cnc2cnc(Nc3ccccc3)nc21`, the AC50 was 2 µM (active).

Consider `O=[N+]([O-])c1ccc2c(c1)Cc1cc(N=Cc3ccc4c(c3)OCO4)ccc1-2`, for which the concentration at half-maximal activity (AC50) is 0.794 µM (active).

For `CCOC(=O)NNC1CC(=O)N(c2ccc(OC)cc2)C1=O` (stereo unspecified), the “activity, negative = inhibition” value was -9.03%.

In the case of `CN1CCN(c2ccnc(-c3ccoc3)n2)CC1`, the half-maximal activity concentration (AC50) is 12.6 µM (active).

Regarding `CC1=C(C(=O)OCc2ccccc2)C(c2ccc(Cl)cc2)NC(=O)N1CCCCCC(=O)O` (stereo unspecified), the AC50 was 25.1 µM (active).

With `CCn1c(SCC(=O)NC2CCCc3ccccc32)nnc1-c1cccs1` (stereo unspecified), the “activity, negative = inhibition” value is -21.7%.

For `O=[N+]([O-])c1ccc(CSc2ncnc3c2ncn3[C@@H]2O[C@@H](CO)[C@@H](O)[C@H]2O)cc1`, the “activity, negative = inhibition” value was -12.3%.

With `CCNC(=O)C1CC(=O)OC12CCCCC2` (stereo unspecified), the “activity, negative = inhibition” value is 14.9%.

Consider `Cc1nnc(SCC(=O)N2CC(=O)Nc3ccccc32)n1Cc1ccccc1`, for which the “activity, negative = inhibition” value was 2.82%.

For `CCOC(=O)C1=C(c2ccccc2)N=c2s/c(=C\c3cccc(O)c3)c(=O)n2C1c1cccs1` (stereo unspecified), the AC50 is 25.1 µM (active).

On to `COc1c(/C=N/Nc2ccc([N+](=O)[O-])cc2[N+](=O)[O-])c(C)nn1-c1ccccc1`, for which the “activity, negative = inhibition” value is -16.9%.

Regarding `O=C(Nc1cc(C(F)(F)F)ccc1N1CCCCC1)c1ccc(Br)o1`, the concentration at half-maximal activity (AC50) was 0.282 µM (active).

As to `CCOc1ccc(/C(O)=C2\C(=O)C(=O)N(CCOCCO)C2c2ccccc2OC)cc1` (stereo unspecified), the “activity, negative = inhibition” value is -4.5%.

In the case of `Cc1ccccc1-c1nc(-c2ccc(NC(=O)c3cccs3)cc2)no1`, the half-maximal activity concentration (AC50) was 14.1 µM (active).

On to `COc1cccc(C2C3=C(CC(C)(C)CC3=O)OC(N)=C2[N+](=O)[O-])c1` (stereo unspecified), for which the “activity, negative = inhibition” value is 0.0849%.

The AC50 is the midpoint of the concentration-response curve, whichever way the signal moves.
